What all share (details): mRNA level, 48 h; actives raise or lower the signal
Read-out in assay [1]: Bcl-2 (BID) gene, BID (gene 637)
The assay is described as follows: LTEA_HepaRG_BID: Life Technologies and Expression Analysis (LTEA) Assay for Bcl-2 (BID) gene using HepaRG (AID 2283476). In a few lines:
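Gene expression by qRT-PCR in HepaRG cells after 48 h exposure, duplicate wells, eight half-log concentrations topping at 100 uM in 0.5% DMSO. Normalized to ACTB, GAPDH, POLR2A; bidirectional fitting relative to DMSO.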

Read-out in the next assay: Caspase-3 (Homo sapiens) (UniProt P42574)
The assay is described as follows: LTEA_HepaRG_CASP3: Life Technologies and Expression Analysis (LTEA) Assay for cysteine-aspartic acid protease (CASP3) using HepaRG (AID 2283477). In a few lines:
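In HepaRG liver cells dosed for 48 h at up to 100 uM (eight-point, duplicate), CASP3 expression changes are scored by qRT-PCR. Activity is fitted in both directions with 0.5% DMSO as baseline.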

Read-out in assay [2]: Cytochrome P450 (CYP24A1), CYP24A1 (gene 1591)
The assay is described as follows: LTEA_HepaRG_CYP24A1: Life Technologies and Expression Analysis (LTEA) Assay for Cytochrome P450 (CYP24A1) using HepaRG (AID 2283478). In a few lines:
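Human liver HepaRG cultures receive each chemical for 48 h across an eight-point half-log series topping at 100 uM in 0.5% DMSO. Induction or suppression of CYP24A1 mRNA is scored relative to vehicle after housekeeping-gene normalization.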

Read-out in assay [3]: Cytochrome P450 (CYP1A2), CYP1A2 (gene 1544)
The assay can be described thus: LTEA_HepaRG_CYP1A2: Life Technologies and Expression Analysis (LTEA) Assay for Cytochrome P450 (CYP1A2) using HepaRG (AID 2283479). In a few lines:
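Assesses CYP1A2 mRNA in human HepaRG liver cells after 48 h chemical exposure at up to 100 uM. Values come from qRT-PCR with bidirectional curve fitting relative to DMSO.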

Read-out in assay [4]: cysteine-aspartic acid protease (CASP8), CASP8 (gene 841)
The assay can be described thus: LTEA_HepaRG_CASP8: Life Technologies and Expression Analysis (LTEA) Assay for cysteine-aspartic acid protease (CASP8) using HepaRG (AID 2283480). In a few lines: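 Differentiated HepaRG cells in serum-free induction medium, 48 h exposure, eight-point half-log series from 100 uM in 0.5% DMSO, duplicates. CASP8 mRNA by qRT-PCR, normalized to ACTB, GAPDH, POLR2A; bidirectional fit versus DMSO.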

Read-out in assay [5]: Cytochrome P450 (CYP2B6), CYP2B6 (gene 1555)
The assay can be described thus: LTEA_HepaRG_CYP2B6: Life Technologies and Expression Analysis (LTEA) Assay for Cytochrome P450 (CYP2B6) using HepaRG (AID 2283481). In a few lines: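 Using 48 h treatment of HepaRG cells in serum-free induction medium, concentrations spanned half-log steps from 100 uM in 0.5% DMSO vehicle. CYP2B6 mRNA induction or loss is scored by qRT-PCR against DMSO.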

Read-out in assay [6]: Cytochrome P450 2C19 (Homo sapiens) (UniProt P33261)
The assay is described as follows: LTEA_HepaRG_CYP2C19: Life Technologies and Expression Analysis (LTEA) Assay for CYP2C19 using HepaRG (AID 2283482). In a few lines: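 Human HepaRG liver cells received test chemicals for 48 h (highest 100 uM, half-log dilutions in 0.5% DMSO). CYP2C19 mRNA induction or loss is read by multiplexed qRT-PCR and fitted in both directions versus vehicle.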

Read-out in the next assay: CYP2C8 (gene 1558)
The assay can be described thus: LTEA_HepaRG_CYP2C8: Life Technologies and Expression Analysis (LTEA) Assay for CYP2C8 using HepaRG (AID 2283483). In a few lines:
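Differentiated HepaRG cells in serum-free induction medium exposed 48 h in duplicate to 8 half-log concentrations from 100 uM in 0.5% DMSO. CYP2C8 mRNA by qRT-PCR normalized to ACTB, GAPDH, POLR2A; bidirectional fit versus DMSO.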

Read-out in the next assay: CYP2E1 (gene 1571)
The assay is described as follows: LTEA_HepaRG_CYP2E1: Life Technologies and Expression Analysis (LTEA) Assay for CYP2E1 using HepaRG (AID 2283485). In a few lines:
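HepaRG cells, plated 48 h, then exposed 48 h in serum-free induction medium to eight half-log concentrations from 100 uM in 0.5% DMSO, duplicate. CYP2E1 mRNA by qRT-PCR, normalized to ACTB/GAPDH/POLR2A; bidirectional fit versus DMSO.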

Read-out in another assay: CYP4A11 (gene 1579)
The assay is described as follows: LTEA_HepaRG_CYP4A11: Life Technologies and Expression Analysis (LTEA) Assay for CYP4A11 using HepaRG (AID 2283486). In a few lines:
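Readout is CYP4A11 mRNA induction or suppression (qRT-PCR, ACTB/GAPDH/POLR2A normalization) in human HepaRG cells after 48 h chemical treatment, concentrations to 100 uM in 0.5% DMSO, fitted bidirectionally against vehicle.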

Read-out in assay [7]: Cytochrome P450 3A4 (Homo sapiens) (UniProt P08684)
The assay is described as follows: LTEA_HepaRG_CYP3A4: Life Technologies and Expression Analysis (LTEA) Assay for CYP3A4 using HepaRG (AID 2283487). In a few lines: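 Differentiated HepaRG cells in serum-free induction medium exposed in duplicate for 48 h to 8 half-log concentrations up to 100 uM in 0.5% DMSO. CYP3A4 mRNA measured by qRT-PCR normalized to ACTB, GAPDH and POLR2A; bidirectional fit versus DMSO.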

Read-out in assay [8]: DNA damage-inducible transcript 3 (DDIT3), DDIT3 (gene 1649)
The assay is described as follows: LTEA_HepaRG_DDIT3: Life Technologies and Expression Analysis (LTEA) Assay for DNA damage-inducible transcript 3 (DDIT3) using HepaRG (AID 2283488). In a few lines:
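HepaRG cells, 48 h after plating, exposed 48 h in serum-free induction medium to 8 half-log concentrations up to 100 uM in 0.5% DMSO, in duplicate. DDIT3 mRNA measured by TaqMan qRT-PCR, normalized to ACTB, GAPDH and POLR2A. Fitted bidirectionally against DMSO.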

Read-out in assay [9]: Pro-epidermal growth factor (Homo sapiens) (UniProt P01133)
The assay is described as follows: LTEA_HepaRG_EGF: Life Technologies and Expression Analysis (LTEA) Assay for Epidermal growth factor (EGF) using HepaRG (AID 2283489). In a few lines:
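EGF expression changes in human HepaRG cells are scored by bidirectional fitting relative to 0.5% DMSO controls. Chemicals are tested at eight half-log concentrations up to 100 uM for 48 h in serum-free induction medium.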

Read-out in assay [10]: Early growth response protein 1 (EGR1) transcription factor, EGR1 (gene 1958)
The assay can be described thus: LTEA_HepaRG_EGR1: Life Technologies and Expression Analysis (LTEA) Assay for Early growth response protein 1 (EGR1) transcription factor using HepaRG (AID 2283490). In a few lines:
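Differentiated HepaRG cells in serum-free induction medium exposed 48 hours, duplicate, to 8 half-log concentrations up to 100 uM in 0.5% DMSO. EGR1 mRNA measured by TaqMan qRT-PCR, normalized to ACTB, GAPDH, POLR2A; bidirectional fit versus DMSO.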

Read-out in assay [11]: Ezrin (EZR), EZR (gene 7430)
The assay is described as follows: LTEA_HepaRG_EZR: Life Technologies and Expression Analysis (LTEA) Assay for Ezrin (EZR) using HepaRG (AID 2283491). In a few lines: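 Differentiated human HepaRG cells, 48 h after plating, were exposed in serum-free induction medium for 48 hours to eight half-log concentrations up to 100 uM in 0.5% DMSO. EZR mRNA was measured by TaqMan qRT-PCR, normalized to ACTB, GAPDH and POLR2A, and fitted bidirectionally against DMSO.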

Read-out in assay [12]: Cytochrome P450 3A7 (Homo sapiens) (UniProt P24462)
The assay can be described thus: LTEA_HepaRG_CYP3A7: Life Technologies and Expression Analysis (LTEA) Assay for CYP3A7 using HepaRG (AID 2283492). In a few lines:
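Cells were thawed, plated, cultured 48 h, then treated for a further 48 h with chemicals (eight-point half-log series from 100 uM, 0.5% DMSO). RNA was isolated and CYP3A7 expression quantified by qRT-PCR normalised to ACTB, GAPDH and POLR2A.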

Read-out in another assay: CYP3A5 (gene 1577)
The assay can be described thus: LTEA_HepaRG_CYP3A5: Life Technologies and Expression Analysis (LTEA) Assay for CYP3A5 using HepaRG (AID 2283493). In a few lines:
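HepaRG cells, plated 48 h then in serum-free induction medium, dosed in duplicate for 48 h with eight half-log concentrations up to 100 uM in 0.5% DMSO. Gene mRNA by Fluidigm TaqMan qRT-PCR, normalized to ACTB, GAPDH, POLR2A.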

Read-out in assay [13]: Cytochrome P450 4A22 (Homo sapiens) (UniProt Q5TCH4)
The assay is described as follows: LTEA_HepaRG_CYP4A22: Life Technologies and Expression Analysis (LTEA) Assay for Cytochrome P450 4A22 (CYP4A22) using HepaRG (AID 2283495). In a few lines: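 Cryopreserved HepaRG cells, plated and cultured 48 h, then switched to serum-free induction medium and treated 48 h (duplicates, up to 100 uM, half-log steps, 0.5% DMSO). Expression change of CYP4A22 was fitted bidirectionally against vehicle.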

Read-out in another assay: CYP2C9 (gene 1559)
The assay is described as follows: LTEA_HepaRG_CYP2C9: Life Technologies and Expression Analysis (LTEA) Assay for CYP2C9 using HepaRG (AID 2283484). In a few lines:
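Differentiated human HepaRG cells in serum-free induction medium were exposed 48 h to chemicals in 8-point half-log series from 100 uM (0.5% DMSO), in duplicate. CYP2C9 mRNA was measured by qRT-PCR, normalized to ACTB/GAPDH/POLR2A, with bidirectional fitting versus DMSO.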

Read-out in assay [14]: Fatty Acid-Binding Protein 1 (FABP1), FABP1 (gene 2168)
The assay is described as follows: LTEA_HepaRG_FABP1: Life Technologies and Expression Analysis (LTEA) Assay for Fatty Acid-Binding Protein 1 (FABP1) using HepaRG (AID 2283494). In a few lines: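 Differentiated human HepaRG cells exposed 48 h in serum-free induction medium to eight half-log concentrations up to 100 uM (0.5% DMSO), duplicate. FABP1 mRNA by qRT-PCR, normalised to ACTB, GAPDH, POLR2A; bidirectional fitting against DMSO.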

SMILES strings stand for the structures. The source holds several records for some structures; these can differ, active in one and inactive in another. Calls of active or inactive are those of the source. Rule for the calls: active = hit-call score of the fitted dose curve at least 0.9, where 1 is the maximum; inactive = score below 0.9.

Outcome and AC50 data for 3 compounds are collected here from PubChem BioAssay (EPA / NIEHS).

Broadly, the AC50 is the concentration at which the activity in the assay is half-maximal.

Sequence of Caspase-3 (Homo sapiens) (P42574 whole entry, looked up): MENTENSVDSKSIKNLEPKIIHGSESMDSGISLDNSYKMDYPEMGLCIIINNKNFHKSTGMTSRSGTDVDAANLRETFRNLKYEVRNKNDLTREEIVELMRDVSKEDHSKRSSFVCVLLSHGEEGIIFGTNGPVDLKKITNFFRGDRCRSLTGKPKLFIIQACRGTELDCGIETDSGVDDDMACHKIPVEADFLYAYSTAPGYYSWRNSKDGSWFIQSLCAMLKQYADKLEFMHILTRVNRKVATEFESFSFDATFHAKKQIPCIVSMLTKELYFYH
Sequence of Cytochrome P450 2C19 (Homo sapiens) (P33261 whole entry, looked up): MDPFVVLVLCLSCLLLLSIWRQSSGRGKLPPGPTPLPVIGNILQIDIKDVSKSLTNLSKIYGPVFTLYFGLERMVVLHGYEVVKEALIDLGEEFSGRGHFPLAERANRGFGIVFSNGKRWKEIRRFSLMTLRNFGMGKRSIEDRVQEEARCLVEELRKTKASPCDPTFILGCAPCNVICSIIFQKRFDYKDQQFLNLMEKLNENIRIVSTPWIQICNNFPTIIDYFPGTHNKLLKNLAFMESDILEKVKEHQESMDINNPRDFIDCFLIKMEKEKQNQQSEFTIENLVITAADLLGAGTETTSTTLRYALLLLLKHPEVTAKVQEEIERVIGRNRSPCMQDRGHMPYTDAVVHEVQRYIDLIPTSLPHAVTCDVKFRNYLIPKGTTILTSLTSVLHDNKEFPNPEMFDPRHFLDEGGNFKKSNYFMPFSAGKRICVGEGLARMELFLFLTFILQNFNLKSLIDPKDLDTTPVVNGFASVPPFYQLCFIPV
Sequence of Cytochrome P450 3A7 (Homo sapiens) (P24462 whole entry, looked up): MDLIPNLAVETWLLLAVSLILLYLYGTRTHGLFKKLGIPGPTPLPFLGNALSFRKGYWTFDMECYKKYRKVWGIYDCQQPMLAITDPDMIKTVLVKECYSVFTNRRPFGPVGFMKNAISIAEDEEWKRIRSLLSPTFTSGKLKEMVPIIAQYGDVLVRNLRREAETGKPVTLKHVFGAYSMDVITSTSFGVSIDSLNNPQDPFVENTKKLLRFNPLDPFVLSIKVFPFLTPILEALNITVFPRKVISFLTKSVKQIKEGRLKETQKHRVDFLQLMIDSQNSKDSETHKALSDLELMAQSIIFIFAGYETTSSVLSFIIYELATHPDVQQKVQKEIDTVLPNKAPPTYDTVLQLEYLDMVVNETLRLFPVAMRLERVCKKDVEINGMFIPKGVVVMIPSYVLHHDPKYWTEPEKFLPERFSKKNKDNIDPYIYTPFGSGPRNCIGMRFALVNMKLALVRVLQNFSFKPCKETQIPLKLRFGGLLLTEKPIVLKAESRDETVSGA
Sequence of Cytochrome P450 3A4 (Homo sapiens) (P08684 whole entry, looked up): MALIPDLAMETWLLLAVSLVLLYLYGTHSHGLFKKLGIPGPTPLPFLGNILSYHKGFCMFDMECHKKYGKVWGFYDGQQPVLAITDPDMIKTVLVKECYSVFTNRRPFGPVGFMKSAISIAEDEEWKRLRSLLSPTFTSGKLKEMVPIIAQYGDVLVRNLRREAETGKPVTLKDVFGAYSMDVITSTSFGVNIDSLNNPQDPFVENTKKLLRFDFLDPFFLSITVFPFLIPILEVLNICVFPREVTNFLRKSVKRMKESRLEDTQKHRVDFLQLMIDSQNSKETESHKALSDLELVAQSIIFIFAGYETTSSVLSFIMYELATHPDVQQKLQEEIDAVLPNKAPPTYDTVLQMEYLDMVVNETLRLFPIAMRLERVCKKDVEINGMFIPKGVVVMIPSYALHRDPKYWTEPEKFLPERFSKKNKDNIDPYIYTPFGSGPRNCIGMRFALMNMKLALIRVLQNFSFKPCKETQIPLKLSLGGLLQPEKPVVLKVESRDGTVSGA

With `CN(C)[C@@H]1C(=O)C(C(N)=O)=C(O)[C@@]2(O)C(=O)C3=C(O)c4c(O)cccc4[C@@](C)(O)[C@H]3[C@H](O)[C@@H]12`, the compound was called inactive (in assay [1]; in the assay with Caspase-3 (Homo sapiens); in assay [2]; in assay [3]; in [4]; in assay [5]). Moreover, the result (in assay [6]; with CYP2C8 (gene 1558); with CYP2E1 (gene 1571); with CYP4A11 (gene 1579); in [7]; in assay [8]) was inactive. The outcome (in [9]; in assay [10]; in [11]; in [12]; with CYP3A5 (gene 1577); in [13]) was inactive. The AC50 in assay [5] is 10 µM (active); in the assay with CYP2E1 (gene 1571) it was 50 µM (active); in the assay with CYP4A11 (gene 1579), 38.6 µM (active); in [13], 50 µM (active).

Take `Cc1ccn2nc(S(=O)(=O)Nc3c(F)cccc3F)nc2n1`: the result (in assay [1]; with Caspase-3 (Homo sapiens); in [2]; in assay [3]; in assay [4]; in assay [5]) was inactive. Also, the outcome (in assay [6]; with CYP2C8 (gene 1558); with CYP2C9 (gene 1559); in the assay with CYP2E1 (gene 1571); with CYP4A11 (gene 1579); in assay [8]) was inactive. Moreover, the outcome (in assay [9]; in assay [10]; in assay [11]; in assay [12]; with CYP3A5 (gene 1577); in assay [14]) was inactive. Besides, the outcome in assay [13] was inactive. In addition, in assay [7], the AC50 was 40.5 µM (active).

As for `C[Si](Cn1cncn1)(c1ccc(F)cc1)c1ccc(F)cc1`, the AC50 was 50 µM (active) in assay [1]; 85.6 µM (active) in [3]; 68.8 µM (active) in [5]; 80.1 µM (active) in [6]; 71.8 µM (active) with CYP2C8 (gene 1558); 35.5 µM (active) with CYP2C9 (gene 1559). For the same compound, the AC50 in the assay with CYP2E1 (gene 1571) was 19.4 µM (active); with CYP4A11 (gene 1579) it was 25.9 µM (active); in assay [7], 82.4 µM (active); in [8], 31.9 µM (active); in assay [12], 81.9 µM (active); in assay [14] it was 76.9 µM (active). For the same compound, the AC50 in assay [13] was 15.8 µM (active). The call (with Caspase-3 (Homo sapiens); in assay [2]; in assay [4]; in assay [9]; in [10]; in assay [11]) was inactive. The result with CYP3A5 (gene 1577) was inactive.
